JMJD2A Tudor inh – inhibitors of human JMJD2A Tudor domain | AlphaScreen JMJD2A-Tudor / H3K4me3 peptide binding | Potency, µM (doses to about 114 µM), actives largely listed as inhibitors | 390,000 compounds, 4.4% hits | O75164; note: nearly all actives have a fitted effect of over 50% in size
Target sequence (O75164 whole entry, looked up, the tested form may be a part): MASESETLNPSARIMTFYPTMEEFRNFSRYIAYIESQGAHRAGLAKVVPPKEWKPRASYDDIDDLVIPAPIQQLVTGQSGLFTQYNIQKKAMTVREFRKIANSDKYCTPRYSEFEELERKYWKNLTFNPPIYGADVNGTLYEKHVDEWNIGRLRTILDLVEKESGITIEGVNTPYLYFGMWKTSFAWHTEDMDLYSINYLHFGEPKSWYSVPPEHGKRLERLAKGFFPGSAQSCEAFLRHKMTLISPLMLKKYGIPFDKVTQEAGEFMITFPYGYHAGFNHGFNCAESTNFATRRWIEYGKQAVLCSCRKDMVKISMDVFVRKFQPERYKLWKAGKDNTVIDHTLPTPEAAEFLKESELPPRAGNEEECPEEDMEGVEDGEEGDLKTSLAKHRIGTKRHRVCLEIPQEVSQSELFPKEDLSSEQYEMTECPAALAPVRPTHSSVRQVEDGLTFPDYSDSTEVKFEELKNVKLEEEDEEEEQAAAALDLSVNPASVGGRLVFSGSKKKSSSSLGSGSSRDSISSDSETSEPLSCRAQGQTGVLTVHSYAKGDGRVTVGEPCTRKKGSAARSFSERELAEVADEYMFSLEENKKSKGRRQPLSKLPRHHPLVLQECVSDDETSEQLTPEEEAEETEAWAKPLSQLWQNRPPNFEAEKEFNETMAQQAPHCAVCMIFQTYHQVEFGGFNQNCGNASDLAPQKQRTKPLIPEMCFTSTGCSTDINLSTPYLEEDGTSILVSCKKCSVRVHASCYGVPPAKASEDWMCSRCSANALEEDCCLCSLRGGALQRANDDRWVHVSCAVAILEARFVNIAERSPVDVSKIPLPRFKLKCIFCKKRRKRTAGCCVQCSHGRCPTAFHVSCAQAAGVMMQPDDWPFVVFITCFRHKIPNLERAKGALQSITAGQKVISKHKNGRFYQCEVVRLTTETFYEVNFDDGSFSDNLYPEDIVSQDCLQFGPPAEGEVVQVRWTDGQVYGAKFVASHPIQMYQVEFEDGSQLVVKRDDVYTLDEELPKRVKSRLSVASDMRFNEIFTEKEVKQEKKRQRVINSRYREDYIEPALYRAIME
G9a inh – inhibitors of human histone lysine methyltransferase G9a. Q96KQ7. G9a H3K9 monomethylation, AlphaScreen, 2 h. Potency, µM (titrated, usually from 102 µM), hits mostly inhibitors. 350,000 compounds, 8.8% hits; note: nearly all actives have a fitted effect of over 75% in size
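Signal arises when biotinylated H3K9 peptide, once monomethylated, bridges streptavidin donor and antibody-captured acceptor beads. Enzyme at 20 nM was preincubated 15 min with test compounds; peptide 500 nM and SAM 20 uM then reacted for 2 h.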
PLK1 PBD inh – blocks phosphopeptide binding to human PLK1 polo-box domain. Plk1 PBD binding of FITC phosphopeptide, fluorescence polarization. 360,000 compounds, 2.8% hits. Potency, µM, actives largely listed as inhibitors; note: series mostly up to about 57 µM; nearly all actives have a fitted effect of over 65% in size
VDR inh – blocks the human vitamin D receptor | VDR-SRC2-3 peptide fluorescence polarization, 2 h | Potency, µM, hits mostly inhibitors | P11473 | 400,000 compounds, 0.93% hits | AID 504847
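Measured by FP: displacement of SRC2-3 coactivator peptide from VDR by library compounds, following a two-hour ambient incubation.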
BAZ2B inh – BAZ2B (human) inhibition; Q9UIF8; AlphaScreen BAZ2B-H3K14Ac peptide displacement; Potency, µM (series often up to 114 µM), usual class: inhibitors; 360,000 compounds, 4.4% hits; note: nearly all actives have a fitted effect of over 60% in size
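Inhibition is scored as reduced AlphaScreen emission. The BAZ2B/b-H3(5-23)K14Ac complex (50 nM each) in PBS pH 7.4, 0.01% Tween-20 meets compound (up to 110 uM) for 30 min at RT before bead addition.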
HP1b chromo inh – blocks HP1-beta chromodomain binding to methylated histone tails | P83916 | AlphaScreen HP1-beta / biotin-H3K9me3 peptide binding | Potency, µM (highest dose often 114 µM), most hits filed as inhibitors | 390,000 compounds, 0.56% hits | AID 540317; note: nearly all actives have a fitted effect of over 70% in size
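HP1-beta protein (50 nM final) preincubated 30 min at room temperature with biotinylated H3(1-18)K9me3 peptide (50 nM) in PBS pH 7.4, 0.01% Tween-20, then compound added for 30 min. AlphaScreen streptavidin donor/nickel chelate acceptor beads (10 ug/mL final), 30 min dark, luminescence read.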
A number is an active result; – = inactive; ? = inconclusive; · = no result shown; [ ] = another dose, or the depositor's remark. Sampled rows, rich in hits. Any-hit rate of the full collection: about 11%. Calls come from the whole dose curve; as a rule, active = well fitted curve in the direction sought with a large enough effect; inconclusive = small, poorly fitted or top-dose-only effect, or another doubt; inactive = no such curve, though single readings can be large; an effect the other way counts as inactive or inconclusive.

SMILES	JMJD2A Tudor inh	G9a inh	PLK1 PBD inh	VDR inh	BAZ2B inh	HP1b chromo inh
CC(C)CC(OC(=O)c1ccc(Cl)nc1)C(=O)NC1CCCC1 (configuration not stated)	–	?	–	–	–	–
Cn1c(=O)c2cn(-c3ccccc3)cc2n(C)c1=O	–	–[12.7 µM]	–	–	–	–
CC(C)CC(=O)Nc1ccc(S(=O)(=O)N2CCCC2)cc1	–	–	–	–	–	–
Cc1cccc(-c2nc(C#N)c(N3CCC(C)CC3)o2)c1	–	–	–	–	–	–
CC(=O)c1ccccc1C(=O)N1CCCC(CNC(=O)c2ccccc2Cl)C1 (configuration not stated)	28µM	–	27µM	?	–	–
COCCN1C(=O)N[C@@H](c2cccc(C(F)(F)F)c2)C(C(=O)OC)=C1C	?	·	29.9µM	?	·	–
COc1ccc(CNC2CCCc3ccccc32)cc1OC (configuration not stated)	11.2µM	?	?	–	70.8µM	–
CN(C)c1ccc(/C=N/Nc2cccc(C(=O)O)c2)cc1	?	7.9µM	–	–	?	–
COc1cc(/C=N/NC(=O)c2sc(N)c(C#N)c2C)cc(Br)c1O	–	–	–	–	–	–
CC(=O)N1CCc2cc(S(=O)(=O)CCC(=O)Nc3ccccc3F)ccc21	50µM	?	24µM	–	–	–
CC(=O)c1c(C)[nH]c(C(=O)OC(C)C(=O)Nc2cc(S(=O)(=O)N3CCCCC3)ccc2Cl)c1C (configuration not stated)	–	–	–	–	–	–
CN(CC(=O)Nc1ccc(N2CCOCC2)cc1)C(=O)CCc1cc(C(C)(C)C)c(O)c(C(C)(C)C)c1	?	–[0.501 µM]	–	–	50.1µM	–
CC(C)Cn1c(=O)[nH]c2ccccc21	–	–	–	–	–	–
CCn1ncc(C2=NOC(C(=O)NCc3ccccc3)C2)c1C (configuration not stated)	–	44.7µM	?	–	–	–
Cc1cccc(NC(=O)C(NS(=O)(=O)c2ccc3c(c2)CCC(=O)N3)c2ccccc2)n1 (configuration not stated)	?	22.4µM	12.6µM	–	–	–
CCCCCNC(=O)c1c[nH]c2ccc(S(=O)(=O)N3CCC(C)CC3)cc2c1=O	–	–	·	–	–	–
Fc1cccc(COc2ccccc2CNc2ccccc2)c1	–	–	–	–	–	–
CC1=C(C(=O)N2CCOCC2)C(c2ccc(Cl)cc2)NC(=S)N1 (configuration not stated)	–	71µM	–	–	–	–
Cc1cc(C)n2c(SCC(=O)NCc3ccc4c(c3)OCO4)nnc2n1	79µM	11µM	24µM	?	–	–
O=C(O)COc1ccccc1/C=N/NC(=O)CSc1nc2ccccc2n1Cc1ccccc1Cl	?	?	60µM	–	71µM	–
OCCN(Cc1ccccc1)Cc1ccccc1O	?	10µM	–	–	56.2µM	79.4µM
CCOc1cc(C(=O)N2CCc3c([nH]c4ccccc34)C2c2ccccc2)cc(OCC)c1OCC (configuration not stated)	?	–	·	–	?	–
COc1ccc(NC(=O)C(OC(=O)CNC(=O)c2ccccc2)c2ccccc2)c(C)c1 (configuration not stated)	–	·	·	·	·	·
COc1ccc(N2CCN(C(=O)CCc3c[nH]c4ccccc34)CC2)cc1	–[11.4 µM]	56.2µM	–	–	?	–
CCCSC1=C(C#N)C(c2cc(OC)ccc2OC)CC(=O)N1 (configuration not stated)	–	–	–	–	–	–
SMILES	JMJD2A Tudor inh	G9a inh	PLK1 PBD inh	VDR inh	BAZ2B inh	HP1b chromo inh
CCC1CN(C(=O)N2CCC(C(=O)Nc3ccccc3OC)CC2)c2ccccc2O1 (configuration not stated)	?	–	27µM	?	–	–
Cc1ccc(C(=O)CSc2cc(C)nc(SCC(=O)c3ccccc3)n2)cc1	–	–[12.7 µM]	–	–	–	–
O=S(=O)(Nc1nc2c(s1)CCCC2)c1ccc(F)cc1	–	10µM	?	–	–	–
CCCSc1nc(N)nc(-c2cccs2)c1C#N	–	–[0.501 µM]	–	–	–	–
O=C(NNc1c2ccccc2nc2ccccc12)c1ccc(O)cc1O	39.8µM	?	–	–	20µM	?
O=C(Nc1nc(-c2ccccn2)cs1)C12CC3CC(CC(O)(C3)C1)C2	–[11.4 µM]	28.2µM	?	–	14.1µM	?
O=[N+]([O-])c1ccccc1/C=C/c1ccc2ccccc2n1	40µM	·	27µM	–	?	–
CCCCCCc1c(O)c2ccccc2[nH]c1=O	–	–	–	–	–	–
CCOc1cc(/C=N/Nc2nnc(C)n2N)ccc1O	–	25µM	–	–	?	–
CC1Sc2ccc(S(=O)(=O)N3CCC(C(=O)N4CCN(C)CC4)CC3)cc2NC1=O (configuration not stated)	?	–[0.0925 µM]	–	–	–	–
COCCCNC(=S)Nc1cccc2ncccc12	–	?	26.7µM	–	–	–
Cc1sc2ncn(CC(=O)N3CCN(c4ccc(F)cc4)CC3)c(=O)c2c1S(=O)(=O)N1CCOCC1	–	–	–	–	–	–
CC(=O)C1=C(O)C(=O)N(Cc2ccco2)C1c1ccccc1 (configuration not stated)	?	50.1µM	–	–	?	–
CC(C)CN(C(=O)COC(=O)C(C)N1C(=O)c2ccccc2C1=O)c1c(N)n(Cc2ccccc2)c(=O)[nH]c1=O (configuration not stated)	–	35µM	–	–	–	–
Cc1cccc(Nc2nc(C)nc3c2oc2ccccc23)c1	–	79.4µM	–	–	?	–
Cc1ccccc1S(=O)(=O)Cc1ccc(C(=O)NC2CC2)o1	50µM	–	–	–	–	–
O=[N+]([O-])c1cccc(S(=O)(=O)N/N=C/c2ccc(O)cc2)c1	–	?	–	–	?	–
COc1ccc(OC)c(C2=NOC(C(=O)NCc3cccs3)C2)c1 (configuration not stated)	–	–	–	–	·	–
O=C(COC(=O)/C=C/c1ccccc1Cl)NCc1ccco1	–	?	–	–	50.1µM	–
CCOC(=O)c1c(-c2ccc(C)o2)csc1NC(=O)COC(=O)c1cccs1	–	10µM	–	?	–	–
COc1ccccc1C(=O)Nc1nnc(S(=O)(=O)N(C)Cc2ccccc2)s1	–	?	–	–	–	–
Cc1cccc(-c2noc(CCCC(=O)NCC3CCCO3)n2)c1 (configuration not stated)	–	–	–	–	–	–
CCOC(=O)c1c(NC(=O)CSc2cn(CCNC(=O)c3ccccc3OC)c3ccccc23)sc2c1CCCC2	–	–	·	–	–	–
COc1cccc(NC2c3ccccc3C(=O)N2Cc2ccco2)c1 (configuration not stated)	?	50.1µM	–	–	–	–
O=c1[nH]c2cc3c(cc2cc1CN(Cc1cccnc1)C(=S)NCc1ccco1)OCO3	–	10µM	–	–	?	–
NC1=NC(=O)/C(=C/c2ccc(-c3ccc(S(N)(=O)=O)cc3)o2)S1	?	?	–	–	–	–
COc1cccc(S(=O)(=O)N(C)C[C@@H]2OCc3cnnn3CCCC(=O)N([C@@H](C)CO)C[C@H]2C)c1	·	·	–	·	·	·
Cc1cc(C)c(NC(=O)CN(C)C(=O)CNC(=O)c2cccs2)c(C)c1	–	–[12.7 µM]	–	–	–	–

From PubChem BioAssay
